Reference: PubChem BioAssay (NCI)
Compounds without any hit were thinned out: in the full panel of roughly 83,000, 20% have a hit.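 96-well plates, one dose, 48 hours. Percent growth reported; active if below 10.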

Assays:
Assay in all cases: NCI-60 one-dose screen, 48 h (100 = growth as untreated, 0 = no growth, -100 = all killed)
Conditions in all cases: 10 µM unless noted
DU-145 prostate = test system: DU-145 prostate
K-562 leukemia = test system: K-562 leukemia
MALME-3M melanoma = test system: MALME-3M melanoma
MDA-MB-231 breast = test system: MDA-MB-231 breast
RXF 393 renal = test system: RXF 393 renal
SF-268 CNS = test system: SF-268 CNS
SF-295 CNS = test system: SF-295 CNS
SF-539 CNS = test system: SF-539 CNS
UACC-257 melanoma = test system: UACC-257 melanoma
M14 melanoma = test system: M14 melanoma

Measured: growth

CC(=O)Nc1ccc(O)c(C)c1
inactive: DU-145 prostate 109% | K-562 leukemia 98.6% | MALME-3M melanoma 98.8% | MDA-MB-231 breast 96.9% | RXF 393 renal 116% | SF-268 CNS 100% | SF-295 CNS 105% | SF-539 CNS 100% | UACC-257 melanoma 87.8% | M14 melanoma 100%

Cc1nc(O)cc(=O)[nH]1
inactive: DU-145 prostate 113% | K-562 leukemia 112% | MALME-3M melanoma 106% | MDA-MB-231 breast 124% | RXF 393 renal 111% | SF-268 CNS 105% | SF-295 CNS 118% | SF-539 CNS 114% | UACC-257 melanoma 92.1% | M14 melanoma 105%

CCOC(=O)CO
inactive: DU-145 prostate 120% | K-562 leukemia 97.4% | MALME-3M melanoma 87% | MDA-MB-231 breast 109% | RXF 393 renal 93.7% | SF-268 CNS 115% | SF-295 CNS 103% | SF-539 CNS 119% | UACC-257 melanoma 102% | M14 melanoma 104%

Cc1onc(-c2c(F)cccc2Cl)c1-c1ncc(-c2ccc(Br)cc2)o1
inactive: DU-145 prostate 50% | K-562 leukemia 24% | MALME-3M melanoma 45.2% | MDA-MB-231 breast 52.3% | RXF 393 renal 58.7% | SF-268 CNS 43.1% | SF-295 CNS 36.4% | SF-539 CNS 39.6% | UACC-257 melanoma 23.7% | M14 melanoma 54.3%

Nc1ccc(F)cc1F
inactive: DU-145 prostate 110% | K-562 leukemia 107% | MALME-3M melanoma 111% | MDA-MB-231 breast 93.7% | RXF 393 renal 92.2% | SF-268 CNS 109% | SF-295 CNS 104% | SF-539 CNS 94.3% | UACC-257 melanoma 111% | M14 melanoma 101%

O=C(O)CSCC(=O)Nc1cc(C(F)(F)F)ccc1Cl
inactive: DU-145 prostate 128% | K-562 leukemia 102% | MALME-3M melanoma 105% | MDA-MB-231 breast 112% | RXF 393 renal 128% | SF-268 CNS 94.5% | SF-295 CNS 103% | SF-539 CNS 101% | UACC-257 melanoma 103% | M14 melanoma 103%

CCOC(OCC)C(=O)c1ccccc1
inactive: DU-145 prostate 106% | K-562 leukemia 109% | MALME-3M melanoma 93.8% | MDA-MB-231 breast 111% | RXF 393 renal 109% | SF-268 CNS 99.2% | SF-295 CNS 113% | SF-539 CNS 88.2% | UACC-257 melanoma 85.9% | M14 melanoma 101%

O=S(=O)(O)c1cccc2cccnc12
inactive: DU-145 prostate 120% | K-562 leukemia 107% | MALME-3M melanoma 112% | MDA-MB-231 breast 120% | RXF 393 renal 124% | SF-268 CNS 95.1% | SF-295 CNS 109% | SF-539 CNS 109% | UACC-257 melanoma 103% | M14 melanoma 106%

CCOS(=O)(=O)c1ccc([N+](=O)[O-])cc1
inactive: DU-145 prostate 108% | K-562 leukemia 99.2% | MALME-3M melanoma 113% | MDA-MB-231 breast 106% | RXF 393 renal 120% | SF-268 CNS 103% | SF-295 CNS 101% | SF-539 CNS 102% | UACC-257 melanoma 94.5% | M14 melanoma 105%

O=C(O)c1ccccc1Cc1ccc2c(c1)CCCC2
inactive: DU-145 prostate 118% | K-562 leukemia 106% | MALME-3M melanoma 108% | MDA-MB-231 breast 95% | RXF 393 renal 105% | SF-268 CNS 99.5% | SF-295 CNS 116% | SF-539 CNS 110% | UACC-257 melanoma 100% | M14 melanoma 110%

O=C(O)Cc1ccc(Cl)cc1
inactive: DU-145 prostate 107% | K-562 leukemia 53.6% | MALME-3M melanoma 102% | MDA-MB-231 breast 102% | RXF 393 renal 125% | SF-268 CNS 105% | SF-295 CNS 97.5% | SF-539 CNS 99.4% | UACC-257 melanoma 111% | M14 melanoma 93.1%

CCOC(=O)c1c(C)[nH]c(C)c1C=O
inactive: DU-145 prostate 114% | K-562 leukemia 94.7% | MALME-3M melanoma 108% | MDA-MB-231 breast 93% | RXF 393 renal 114% | SF-268 CNS 101% | SF-295 CNS 103% | SF-539 CNS 98.9% | UACC-257 melanoma 69.4% | M14 melanoma 100%

CCOC(=O)CNC
inactive: DU-145 prostate 116% | K-562 leukemia 96.8% | MALME-3M melanoma 114% | MDA-MB-231 breast 97.8% | RXF 393 renal 108% | SF-268 CNS 115% | SF-295 CNS 96.7% | SF-539 CNS 99.7% | UACC-257 melanoma 81.7% | M14 melanoma 104%

CCOC(=O)C1(N)CCCCC1
inactive: DU-145 prostate 112% | K-562 leukemia 116% | MALME-3M melanoma 100% | MDA-MB-231 breast 102% | RXF 393 renal 121% | SF-268 CNS 102% | SF-295 CNS 95.4% | SF-539 CNS 96.9% | UACC-257 melanoma 107% | M14 melanoma 93.8%

CC(=O)Nc1ccc(C(=O)c2ccc(S(=O)(=O)Nc3ccccc3)cc2)cc1
inactive: DU-145 prostate 117% | K-562 leukemia 112% | MALME-3M melanoma 99.5% | MDA-MB-231 breast 88.1% | RXF 393 renal 100% | SF-268 CNS 104% | SF-295 CNS 109% | SF-539 CNS 94.7% | UACC-257 melanoma 69.6% | M14 melanoma 91.8%

CC1CN(CCO)CC(C)O1 (stereo not given)
inactive: DU-145 prostate 107% | K-562 leukemia 98.9% | MALME-3M melanoma 99.7% | MDA-MB-231 breast 101% | RXF 393 renal 132% | SF-268 CNS 99.7% | SF-295 CNS 104% | SF-539 CNS 98.4% | UACC-257 melanoma 105% | M14 melanoma 108%

C#CCSc1nnnn1-c1ccccc1
inactive: DU-145 prostate 79.1% | K-562 leukemia 86% | MALME-3M melanoma 104% | MDA-MB-231 breast 96% | RXF 393 renal 67.3% | SF-268 CNS 82.5% | SF-295 CNS 81.1% | SF-539 CNS 80.2% | UACC-257 melanoma 94.4% | M14 melanoma 104%

O=C(CCCl)OCCOc1ccccc1
inactive: DU-145 prostate 101% | K-562 leukemia 93.2% | MALME-3M melanoma 97.7% | MDA-MB-231 breast 111% | RXF 393 renal 112% | SF-268 CNS 94.6% | SF-295 CNS 105% | SF-539 CNS 95.8% | UACC-257 melanoma 110% | M14 melanoma 102%

c1ccc(Nc2ccccn2)nc1
inactive: DU-145 prostate 120% | K-562 leukemia 90.5% | MALME-3M melanoma 83.4% | MDA-MB-231 breast 97.1% | RXF 393 renal 97.9% | SF-268 CNS 102% | SF-295 CNS 99.3% | SF-539 CNS 94.6% | UACC-257 melanoma 95.3% | M14 melanoma 99.9%

O=C(O)Cc1ccccn1
inactive: DU-145 prostate 111% | K-562 leukemia 108% | MALME-3M melanoma 85.7% | MDA-MB-231 breast 116% | RXF 393 renal 133% | SF-268 CNS 100% | SF-295 CNS 114% | SF-539 CNS 109% | UACC-257 melanoma 98.6% | M14 melanoma 112%

CCOC(=O)c1cc(C)[nH]c(=O)c1C#N
inactive: DU-145 prostate 113% | K-562 leukemia 82.6% | MALME-3M melanoma 123% | MDA-MB-231 breast 116% | RXF 393 renal 98.1% | SF-268 CNS 105% | SF-295 CNS 93.5% | SF-539 CNS 95.6% | UACC-257 melanoma 93% | M14 melanoma 102%

ClCc1cccc2c(CCl)cccc12
inactive: DU-145 prostate 32.6% | K-562 leukemia 79.2% | MALME-3M melanoma 90.6% | MDA-MB-231 breast 92.3% | RXF 393 renal 61% | SF-268 CNS 64.3% | SF-295 CNS 58.6% | SF-539 CNS 61.6% | UACC-257 melanoma 70% | M14 melanoma 25.8%

CCCCOC(=O)c1ccccc1O
inactive: DU-145 prostate 120% | K-562 leukemia 131% | MALME-3M melanoma 104% | MDA-MB-231 breast 104% | RXF 393 renal 161% | SF-268 CNS 117% | SF-295 CNS 110% | SF-539 CNS 106% | UACC-257 melanoma 99.4% | M14 melanoma 117%

NC(CO)(CO)c1ccccc1
inactive: DU-145 prostate 101% | K-562 leukemia 111% | MALME-3M melanoma 105% | MDA-MB-231 breast 111% | RXF 393 renal 101% | SF-268 CNS 97.6% | SF-295 CNS 104% | SF-539 CNS 104% | UACC-257 melanoma 96.5% | M14 melanoma 94.9%

COC(=O)C1(CC(C)=O)NC(=S)NC(=O)C1C#N (stereo not given)
inactive: DU-145 prostate 125% | K-562 leukemia 104% | MALME-3M melanoma 103% | MDA-MB-231 breast 104% | RXF 393 renal 107% | SF-268 CNS 117% | SF-295 CNS 96.8% | SF-539 CNS 103% | UACC-257 melanoma 118% | M14 melanoma 110%

COc1cc(C(=O)NC(=S)NCc2ccncc2)cc(OC)c1OC
inactive: DU-145 prostate 103% | K-562 leukemia 86.2% | MALME-3M melanoma 104% | MDA-MB-231 breast 114% | RXF 393 renal 95.8% | SF-268 CNS 102% | SF-295 CNS 96.5% | SF-539 CNS 95.8% | UACC-257 melanoma 103% | M14 melanoma 106%

O=C(Nc1c(Cl)cc(Cl)cc1Cl)ON=C1CCCCC1
inactive: DU-145 prostate 94.9% | K-562 leukemia 105% | MALME-3M melanoma 101% | MDA-MB-231 breast 101% | RXF 393 renal 116% | SF-268 CNS 91.7% | SF-295 CNS 102% | SF-539 CNS 97.4% | UACC-257 melanoma 102% | M14 melanoma 111%

S=C=Nc1ccc2ccccc2c1
inactive: DU-145 prostate 107% | K-562 leukemia 96% | MALME-3M melanoma 102% | MDA-MB-231 breast 117% | RXF 393 renal 110% | SF-268 CNS 108% | SF-295 CNS 108% | SF-539 CNS 99.9% | UACC-257 melanoma 99.7% | M14 melanoma 103%

C=CCC(O)C=C (stereo not given)
inactive: DU-145 prostate 111% | K-562 leukemia 91.4% | MALME-3M melanoma 80.7% | MDA-MB-231 breast 108% | RXF 393 renal 107% | SF-268 CNS 111% | SF-295 CNS 99.6% | SF-539 CNS 104% | UACC-257 melanoma 93.5% | M14 melanoma 104%

Cc1cccc(-[n+]2noc(N)n2)c1
inactive: DU-145 prostate 75.4% | K-562 leukemia 20.2% | MALME-3M melanoma 86.4% | MDA-MB-231 breast 53.7% | RXF 393 renal 99.1% | SF-268 CNS 81.9% | SF-295 CNS 84.5% | SF-539 CNS 91.6% | UACC-257 melanoma 95.2% | M14 melanoma 88.4%

O=C(Oc1ccccc1Cl)c1ccc(Cl)cc1Cl
inactive: DU-145 prostate 110% | K-562 leukemia 99.6% | MALME-3M melanoma 103% | MDA-MB-231 breast 98.3% | RXF 393 renal 102% | SF-268 CNS 105% | SF-295 CNS 95.1% | SF-539 CNS 95.6% | UACC-257 melanoma 94.3% | M14 melanoma 98.1%
